Laboratory results from the supplement of paper PMC8728848.
This is one part of a sample in which the strongest signals are shown more often than they occur.

Columns and labels:
Test in all cases: glycan array binding signal (z-score within array); higher = stronger binding
Conditions in all cases: glycan notation: IUPAC condensed, linker removed
[1] = biological target: Fuc(a1-2)Gal(b1-3)GalNAc(b1-3)Gal
How it was run: (§1)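 Arrays were curated from the Consortium for Functional Glycomics database, 3228 in total, and kept only where the protein sequence was available. Binding is expressed as a within-array Z-score. This score was averaged across arrays of the same protein sequence at different concentrations or buffers and across linkers, and negative values can be read as non-binding.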

[2] = biological target: Fuc(a1-2)Gal(b1-3)[Fuc(a1-4)]GlcNAc
How it was run: as §1

[3] = biological target: Fuc(a1-2)Gal(b1-3)[Fuc(a1-4)]GlcNAc(b1-3)[Gal(b1-4)GlcNAc(b1-6)]Gal(b1-4)Glc
How it was run: as §1

[4] = biological target: Fuc(a1-2)Gal(b1-4)GlcNAc(b1-3)Gal(b1-4)GlcNAc(b1-2)Man(a1-3)[Fuc(a1-2)Gal(b1-4)GlcNAc(b1-3)Gal(b1-4)GlcNAc(b1-2)Man(a1-6)]Man(b1-4)GlcNAc(b1-4)GlcNAc
How it was run: as §1

[5] = biological target: Fuc(a1-2)Gal(b1-4)[Fuc(a1-3)]GlcNAc(b1-3)Gal(b1-4)[Fuc(a1-3)]GlcNAc
How it was run: as §1

[6] = biological target: Fuc(a1-2)[Gal(a1-3)]Gal(b1-4)GlcNAc(b1-2)Man(a1-3)[Fuc(a1-2)[Gal(a1-3)]Gal(b1-4)GlcNAc(b1-2)Man(a1-6)]Man(b1-4)GlcNAc(b1-4)GlcNAc
How it was run: as §1

[7] = biological target: Fuc(a1-2)[Gal(a1-3)]Gal(b1-4)GlcNAc(b1-3)GalNAc
How it was run: as §1

[8] = biological target: Fuc(a1-2)[GalNAc(a1-3)]Gal(b1-3)GlcNAc(b1-6)GalNAc
How it was run: as §1

[9] = biological target: Fuc(a1-2)[GalNAc(a1-3)]Gal(b1-4)GlcNAc(b1-2)Man(a1-3)[Fuc(a1-2)[GalNAc(a1-3)]Gal(b1-4)GlcNAc(b1-2)Man(a1-6)]Man(b1-4)GlcNAc(b1-4)GlcNAc
How it was run: as §1

[10] = biological target: Fuc(a1-2)[GalNAc(a1-3)]Gal(b1-4)GlcNAc(b1-3)Gal(b1-4)GlcNAc(b1-3)Gal(b1-4)GlcNAc
How it was run: as §1

[11] = biological target: Fuc(a1-2)[GalNAc(b1-3)]Gal
How it was run: as §1

[12] = biological target: Fuc(a1-3)[GalNAc(b1-4)]GlcNAc
How it was run: as §1

[13] = biological target: Gal(a1-3)Gal(b1-4)GlcNAc(b1-2)Man
How it was run: as §1

[14] = biological target: Gal(a1-3)Gal(b1-4)GlcNAc(b1-2)Man(a1-3)[Gal(a1-3)Gal(b1-4)GlcNAc(b1-2)Man(a1-6)]Man(b1-4)GlcNAc(b1-4)GlcNAc
How it was run: as §1

[15] = biological target: Gal(a1-3)[Gal(a1-4)]Gal(b1-4)GlcNAc
How it was run: as §1

Gal(a1-4)Gal(b1-4)Glc = biological target: Gal(a1-4)Gal(b1-4)Glc
How it was run: as §1

[16] = biological target: Gal(b1-3)[Fuc(a1-4)]GlcNAc(b1-2)Man
How it was run: as §1

[17] = biological target: Gal(b1-3)[Fuc(a1-4)]GlcNAc(b1-3)Gal(b1-3)[Fuc(a1-4)]GlcNAc
How it was run: as §1

[18] = biological target: Gal(b1-4)GalNAc(a1-3)[Fuc(a1-2)]Gal(b1-4)GlcNAc
How it was run: as §1

Gal(b1-4)GlcNAc(b1-2)Man = biological target: Gal(b1-4)GlcNAc(b1-2)Man
How it was run: as §1

[19] = biological target: Gal(b1-4)GlcNAc(b1-6)GalNAc
How it was run: as §1

Gal(b1-6)Gal = biological target: Gal(b1-6)Gal
How it was run: as §1

Gal3S(b1-3)GalNAc = biological target: Gal3S(b1-3)GalNAc
How it was run: as §1

Gal3S(b1-4)GlcNAc = biological target: Gal3S(b1-4)GlcNAc
How it was run: as §1

[20] = biological target: Gal3S(b1-4)[Fuc(a1-3)]Glc6S
How it was run: as §1

[21] = biological target: Gal3S(b1-4)[Fuc(a1-3)]GlcNAc
How it was run: as §1

Gal4S6S(b1-4)GlcNAc = biological target: Gal4S6S(b1-4)GlcNAc
How it was run: as §1

[22] = biological target: GalNAc(b1-4)GlcNAc(b1-2)Man
How it was run: as §1

GalNAc(b1-4)GlcNAc6S = biological target: GalNAc(b1-4)GlcNAc6S
How it was run: as §1

[23] = biological target: GlcNAc(b1-2)Man(a1-3)[GlcNAc(b1-4)][GlcNAc(b1-2)Man(a1-6)]Man(b1-4)GlcNAc(b1-4)[Fuc(a1-6)]GlcNAc
How it was run: as §1

GlcNAc(b1-3)Fuc = biological target: GlcNAc(b1-3)Fuc
How it was run: as §1

[24] = biological target: GlcNAc(b1-3)Gal(b1-4)GlcNAc(b1-2)[GlcNAc(b1-3)Gal(b1-4)GlcNAc(b1-6)]Man(a1-6)[GlcNAc(b1-3)Gal(b1-4)GlcNAc(b1-2)Man(a1-3)]Man(b1-4)GlcNAc(b1-4)GlcNAc
How it was run: as §1

[25] = biological target: GlcNAc(b1-3)[GlcNAc(b1-4)][GlcNAc(b1-6)]GlcNAc
How it was run: as §1

[26] = biological target: GlcNAc(b1-4)GlcNAc(b1-4)GlcNAc
How it was run: as §1

[27] = biological target: GlcNAc(b1-6)Gal(b1-4)GlcNAc
How it was run: as §1

[28] = biological target: Man(a1-3)[Man(a1-6)]Man(b1-4)GlcNAc(b1-4)GlcNAc
How it was run: as §1

[29] = biological target: Neu5Ac(a2-3)Gal(b1-3)GalNAc(b1-4)[Neu5Ac(a2-8)Neu5Ac(a2-3)]Gal(b1-4)Glc
How it was run: as §1

[30] = biological target: Neu5Ac(a2-3)Gal(b1-3)GlcNAc
How it was run: as §1

[31] = biological target: Neu5Ac(a2-3)Gal(b1-3)GlcNAc(b1-4)Gal(b1-4)Glc
How it was run: as §1

[32] = biological target: Neu5Ac(a2-3)Gal(b1-3)[Fuc(a1-4)]GlcNAc(b1-3)Gal(b1-3)[Fuc(a1-4)]GlcNAc
How it was run: as §1

[33] = biological target: Neu5Ac(a2-3)Gal(b1-3)[Fuc(a1-4)]GlcNAc(b1-3)Gal(b1-4)[Fuc(a1-3)]GlcNAc
How it was run: as §1

[34] = biological target: Neu5Ac(a2-3)Gal(b1-4)[Fuc(a1-3)]GlcNAc(b1-3)GalNAc
How it was run: as §1

[35] = biological target: Neu5Ac(a2-3)Gal(b1-4)[Fuc(a1-3)]GlcNAc(b1-6)[Gal(b1-3)]GalNAc
How it was run: as §1

[36] = biological target: Neu5Ac(a2-6)Gal(b1-4)GlcNAc(b1-3)Gal(b1-4)[Fuc(a1-3)]GlcNAc(b1-3)Gal(b1-4)[Fuc(a1-3)]GlcNAc
How it was run: as §1

[37] = biological target: Neu5Ac(a2-6)Gal(b1-4)GlcNAc(b1-6)[Gal(b1-3)]GalNAc
How it was run: as §1

[38] = biological target: Neu5Gc(a2-3)Gal(b1-3)GlcNAc
How it was run: as §1

Neu5Gc(a2-3)Gal(b1-4)Glc = biological target: Neu5Gc(a2-3)Gal(b1-4)Glc
How it was run: as §1

B1: Blon0732mut (Bifidobacterium longum) (protein)
chain: MPTSEHKADDATRHLTLIPAPVTLEYTHGTALIGPLVTIEDADQSWETLPIEQLSDELRHRYGVTVLRRRTHGTVISLGLDSRLAHDEYTLDVSESEGIRVRGGGESGLRYGLQTLRQIIGQTSRAIPCLHIQDKPAFAVRAYSLDVTRGRVPTMEFLTWFVDQLALYKYNQFQLYVEHAFAFVELSEAWRGTDPLTAADITYLDEYCARRGIELVPSLATFGHMYMNLRTREHRGLGEFPEDADRPFSFIERMEHHTLNAADPKAHDFASRLIEEYAPLFRSKSFNIGGNETFDLGRGRSAQDAPEAGRDELYAGFVRDLCETLARHGRQPMLWADIALESPRTMDLLPGDITMLNWMYEPQIDESKIQTIATQGRRQFVCPAVRAWSRFFPDYAGAWLNTYHMALAGTKYDAEGMVVTDWGDYGHVNDPRLSVPGLCYGAQNAWNPIEIDAHEMNRRISALVYGDESGRIMDCLARIDSDGVSFPWDLAVQVLELEYGSGTGALNMDVAACMERSSGGKLTLDRTLGCDDARRRMLQWNRERIERRRDCDQVLRDCGDAFAGLDKGGLTAEFLSVMLDGQRLFNELGEELLALADGKDVGSGANRLAADLELWFERYRAQWLSVGRHAELARIAHVVWSLADILRRGAL
[1]
  glycan array binding signal (z-score): -1.26
[2]
  glycan array binding signal (z-score): 0.087
[3]
  glycan array binding signal (z-score): -0.87
[4]
  glycan array binding signal (z-score): -0.325
[5]
  glycan array binding signal (z-score): 0.489
[6]
  glycan array binding signal (z-score): -0.864
[7]
  glycan array binding signal (z-score): -0.533
[8]
  glycan array binding signal (z-score): -0.809
[9]
  glycan array binding signal (z-score): 0.397
[10]
  glycan array binding signal (z-score): 0.035
[11]
  glycan array binding signal (z-score): 0.44
[12]
  glycan array binding signal (z-score): 1.89
[13]
  glycan array binding signal (z-score): -0.505
[14]
  glycan array binding signal (z-score): 0.086
[15]
  glycan array binding signal (z-score): 5.9
Gal(a1-4)Gal(b1-4)Glc
  glycan array binding signal (z-score): 2.6
[16]
  glycan array binding signal (z-score): -0.411
[17]
  glycan array binding signal (z-score): -0.751
[18]
  glycan array binding signal (z-score): 0.345
Gal(b1-4)GlcNAc(b1-2)Man
  glycan array binding signal (z-score): 1.31
[19]
  glycan array binding signal (z-score): 0.168
Gal(b1-6)Gal
  glycan array binding signal (z-score): -0.313
Gal3S(b1-3)GalNAc
  glycan array binding signal (z-score): 1.16
Gal3S(b1-4)GlcNAc
  glycan array binding signal (z-score): -0.019
[20]
  glycan array binding signal (z-score): 4.3
[21]
  glycan array binding signal (z-score): 3.42
Gal4S6S(b1-4)GlcNAc
  glycan array binding signal (z-score): 2.26
[22]
  glycan array binding signal (z-score): 0.028
GalNAc(b1-4)GlcNAc6S
  glycan array binding signal (z-score): -0.46
[23]
  glycan array binding signal (z-score): -0.15
GlcNAc(b1-3)Fuc
  glycan array binding signal (z-score): -1.38
[24]
  glycan array binding signal (z-score): 3.03
[25]
  glycan array binding signal (z-score): 5.26
[26]
  glycan array binding signal (z-score): -0.223
[27]
  glycan array binding signal (z-score): 0.074
[28]
  glycan array binding signal (z-score): -0.261
[29]
  glycan array binding signal (z-score): 3.81
[30]
  glycan array binding signal (z-score): -0.428
[31]
  glycan array binding signal (z-score): 0.176
[32]
  glycan array binding signal (z-score): -0.898
[33]
  glycan array binding signal (z-score): -0.002
[34]
  glycan array binding signal (z-score): 2.5
[35]
  glycan array binding signal (z-score): 0.262
[36]
  glycan array binding signal (z-score): 2.6
[37]
  glycan array binding signal (z-score): 0.982
[38]
  glycan array binding signal (z-score): -0.667
Neu5Gc(a2-3)Gal(b1-4)Glc
  glycan array binding signal (z-score): 2.58
